# Measurements published in PubChem BioAssay.
# Calls of active or inactive are those of the source.
# Key:
# [1] = E. coli DRC41 culture turbidity changes, primary screen, E. coli filamentation inducer project, strain DRC41, OD650, 48 h (AID 1152);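 also: E. coli MC1000 strain DRC41 lacking acrAB efflux pump and sulA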; conditions: E. coli DRC41 (acrAB sulA), higher = more signal, called active from +8 up or from −8 down
# [2] = small-molecule binders of probe aLefty1, primary screen, biochemical, small-molecule microarray, 635/667 nm fluorescence (AID 1153); conditions: higher = more signal;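 also: score merges spot fluorescence with signal-to-noise ratio from the scanned slide images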
# [3] = PSAC antagonists in infected red cells, primary screen, cell-based, P. falciparum Indochina, OD700, 1 h (AID 1154); conditions: P. falciparum Indochina infected RBC osmotic lysis, higher = more signal, called active from +8 up or from −8 down
# [4] = PSAC antagonists in infected red cells, primary screen, cell-based, P. falciparum Indochina, OD700, 2 h (AID 1155);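 also: lysis reports solute entry through the parasite surface anion channel PSAC; channel blockers reduce lysis of infected cells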; conditions: P. falciparum Indochina infected erythrocytes, osmotic lysis OD700; higher = more signal, called active from +8 up or from −8 down
# [5] = osmotic lysis modulators in infected erythrocytes, primary screen, PSAC antagonist project, cell-based, P. falciparum Indochina, OD700, 3 h (AID 1156); conditions: higher = more signal, called active from +8 up or from −8 down
# [6] = PSAC antagonists in infected red cells, primary screen, cell-based, P. falciparum Indochina, OD700, 18 h (AID 1157); conditions: P. falciparum Indochina infected erythrocytes, osmotic lysis OD700, 18 h; higher = more signal, called active from +8 up or from −8 down
# [7] = modulators of S6 phosphorylation in cells, primary screen, cell-based, A549, cytoblot, luminescence, serum-stimulated (AID 1158); conditions: A549 phospho-S6 cytoblot, 5 h, higher = more signal;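 also: serum-stimulated A549 lung adenocarcinoma cells; signal is phosphorylated S6 detected by cytoblot immunostaining with HRP secondary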
# [8] = molecular target: NADPH oxidase 2 (Homo sapiens) (UniProt P04839); assay: NOX2-dependent H2O2 signal modulators, primary screen, NOX inhibitor project, cell-based, HEK293-NOX2, PMA-stimulated, Amplex Red fluorescence (AID 1159); conditions: 45 min, higher = more signal, called active from +8 up or from −8 down; also: test concentration not given here
# [9] = molecular target: NADPH oxidase 4 (Homo sapiens) (UniProt Q9NPH5); assay: NOX4-dependent H2O2 signal modulators, primary screen, NOX inhibitor project, cell-based, HEK293-NOX4, tetracycline-induced, Amplex Red fluorescence (AID 1160); conditions: 45 min, higher = more signal, called active from +8 up or from −8 down
# [10] = molecular target: NADPH oxidase 5 (Homo sapiens) (UniProt Q96PH1); assay: NOX5-dependent H2O2 signal modulators, primary screen, NOX inhibitor project, cell-based, HEK293-NOX5, Amplex Red fluorescence (AID 1161); conditions: HEK293-NOX5, ionomycin, 45 min, higher = more signal
# [11] = A549 cell viability effects, profiling panel, calcein-AM fluorescence, 48 h, basal (AID 1162); conditions: higher = more signal; also: test concentration not given here
# [12] = adipocyte viability effects, profiling panel, cell-based, 3T3-L1 adipocytes, calcein-AM fluorescence, 48 h, basal (AID 1163); conditions: 3T3-L1 adipocytes viability, higher = more signal; also: test concentration not given here
# [13] = HepG2 cell viability effects, profiling panel, calcein-AM fluorescence, 48 h, basal (AID 1164); conditions: higher = more signal; also: test concentration not given here
# [14] = MM1S cell viability effects, profiling panel, calcein-AM fluorescence, 48 h, basal (AID 1165); conditions: higher = more signal;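 also: viability of MM1S multiple myeloma cells under basal unstimulated conditions; test concentration not given here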
# [15] = basal RPMI8226 viability, no added stimulus, profiling panel, cell-based, calcein-AM fluorescence, 48 h, PK04 Diversity Set (AID 1166); conditions: RPMI8226 myeloma viability, higher = more signal;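 also: cells grown under basal conditions without added stimulus; test concentration not given here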
# [16] = basal HepG2 mitochondrial membrane potential changes, profiling panel, cell-based, JC-1 fluorescence, 24 h, 100 nL compound (AID 1167); conditions: higher = more signal; also: test concentration not given here
# [17] = basal 3T3-L1 adipocyte mitochondrial potential changes, profiling panel, cell-based, JC-1 fluorescence, 3T3-L1 adipocytes, 24 h, 100 nL compound (AID 1168); conditions: JC-1 mitochondrial fluorescence, higher = more signal, called active from +8 up or from −8 down; also: test concentration not given here
# [18] = basal RPMI8226 mitochondrial membrane potential changes, profiling panel, cell-based, JC-1 fluorescence, 24 h, 100 nL compound (AID 1169); conditions: RPMI8226 myeloma, JC-1 mitochondrial potential fluorescence, higher = more signal; also: test concentration not given here
# [19] = basal MM1S mitochondrial membrane potential changes, profiling panel, cell-based, JC-1 fluorescence, 24 h, 100 nL compound (AID 1170); conditions: higher = more signal; also: test concentration not given here
# [20] = A549 lung cancer cell viability effects, profiling panel, resazurin fluorescence, 24 h, PK04 Diversity Set (AID 1171); conditions: higher = more signal, called active from +8 up or from −8 down; also: test concentration not given here
# Chain of NADPH oxidase 5 (Homo sapiens) (Q96PH1 whole entry, looked up): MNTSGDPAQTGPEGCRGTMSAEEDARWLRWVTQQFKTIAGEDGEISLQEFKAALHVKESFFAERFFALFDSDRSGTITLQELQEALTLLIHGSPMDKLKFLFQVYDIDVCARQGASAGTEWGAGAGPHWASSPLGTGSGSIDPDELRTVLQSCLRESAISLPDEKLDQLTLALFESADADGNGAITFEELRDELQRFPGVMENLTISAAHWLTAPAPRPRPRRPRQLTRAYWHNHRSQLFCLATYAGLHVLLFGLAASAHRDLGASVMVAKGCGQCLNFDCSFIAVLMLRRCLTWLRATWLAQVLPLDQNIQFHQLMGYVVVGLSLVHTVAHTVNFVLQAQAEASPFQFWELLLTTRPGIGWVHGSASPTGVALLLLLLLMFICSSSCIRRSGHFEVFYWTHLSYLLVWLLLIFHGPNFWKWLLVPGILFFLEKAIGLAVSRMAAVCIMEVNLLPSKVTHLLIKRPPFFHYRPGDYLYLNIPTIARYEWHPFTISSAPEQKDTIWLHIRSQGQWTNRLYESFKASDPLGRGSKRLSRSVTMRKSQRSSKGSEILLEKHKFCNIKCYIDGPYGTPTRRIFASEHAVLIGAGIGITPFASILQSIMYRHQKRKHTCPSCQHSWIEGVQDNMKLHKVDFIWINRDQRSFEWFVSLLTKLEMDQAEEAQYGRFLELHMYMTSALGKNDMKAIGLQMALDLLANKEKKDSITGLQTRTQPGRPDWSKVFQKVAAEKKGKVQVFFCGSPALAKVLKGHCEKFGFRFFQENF
# Chain of NADPH oxidase 2 (Homo sapiens) (P04839 whole entry, looked up): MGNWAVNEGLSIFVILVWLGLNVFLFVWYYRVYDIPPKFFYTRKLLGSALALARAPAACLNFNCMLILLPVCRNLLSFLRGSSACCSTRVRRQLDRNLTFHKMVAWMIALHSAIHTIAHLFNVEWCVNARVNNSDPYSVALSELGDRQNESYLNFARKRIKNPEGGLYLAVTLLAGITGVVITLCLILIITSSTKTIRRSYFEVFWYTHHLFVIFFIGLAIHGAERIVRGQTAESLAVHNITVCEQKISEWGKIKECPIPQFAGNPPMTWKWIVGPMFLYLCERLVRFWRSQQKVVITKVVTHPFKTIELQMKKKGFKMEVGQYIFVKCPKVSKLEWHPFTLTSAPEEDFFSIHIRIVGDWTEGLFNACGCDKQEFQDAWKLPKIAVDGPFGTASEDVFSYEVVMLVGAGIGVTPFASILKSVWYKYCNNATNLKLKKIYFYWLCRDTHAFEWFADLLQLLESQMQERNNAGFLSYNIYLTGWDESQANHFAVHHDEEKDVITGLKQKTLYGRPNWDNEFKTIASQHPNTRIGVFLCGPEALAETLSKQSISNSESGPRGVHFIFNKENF
# Chain of NADPH oxidase 4 (Homo sapiens) (Q9NPH5 whole entry, looked up): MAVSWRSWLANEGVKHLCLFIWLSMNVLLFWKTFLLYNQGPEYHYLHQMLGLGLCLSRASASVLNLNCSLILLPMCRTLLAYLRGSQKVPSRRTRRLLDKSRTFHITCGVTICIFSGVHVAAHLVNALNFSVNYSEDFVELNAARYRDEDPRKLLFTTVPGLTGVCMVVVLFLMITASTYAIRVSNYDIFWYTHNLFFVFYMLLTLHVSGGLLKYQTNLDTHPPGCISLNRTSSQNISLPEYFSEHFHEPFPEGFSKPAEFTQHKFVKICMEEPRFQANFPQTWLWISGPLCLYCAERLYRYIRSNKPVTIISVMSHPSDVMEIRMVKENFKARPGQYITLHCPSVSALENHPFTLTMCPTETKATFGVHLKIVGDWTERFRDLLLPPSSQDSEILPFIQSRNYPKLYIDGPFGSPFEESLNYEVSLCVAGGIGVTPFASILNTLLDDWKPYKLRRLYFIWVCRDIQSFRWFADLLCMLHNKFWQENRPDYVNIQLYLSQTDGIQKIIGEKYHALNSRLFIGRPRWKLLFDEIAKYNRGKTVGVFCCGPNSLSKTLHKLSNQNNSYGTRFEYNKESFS
SMILES,z-score [1],composite z-score [2],z-score [3],z-score [4],z-score [5],z-score [6],z-score [7],z-score [8],z-score [9],z-score [10],z-score [11],z-score [12],z-score [13],z-score [14],z-score [15],z-score [16],z-score [17],z-score [18],z-score [19],z-score [20]
COc1cc(NN2C(C(O)c3ccco3)C=CC3C(=O)N(C)C(=O)C32)cc(OC)c1OC (stereo not given),-1.82 (inactive),0.429,0.715 (inactive),0.959 (inactive),0.214 (inactive),1.1 (inactive),-0.808,-1.95 (inactive),-3.55 (inactive),-2.81,-1.2,-0.615,-0.827,0.032,0.134,-1.01,-0.892 (inactive),-0.573,0.314,-1.41 (inactive)
CCCCN1CC=CC23O[C@@H]4/C=C\CCC(C)OC(=O)C4[C@H]2C(=O)N(CCCO)[C@@H]3C1=O (stereo not given in full),0.323 (inactive),0.0494,0.591 (inactive),-0.0611 (inactive),-0.23 (inactive),0.408 (inactive),-0.118,1.1 (inactive),-1.84 (inactive),0.861,-0.615,1.57,-0.241,1.04,-0.386,-0.534,0.276 (inactive),0.635,0.71,-0.523 (inactive)
CN(C)C(=O)[C@]1(CCC(=O)OC(C)(C)C)N=C(c2ccc(OCCCO)cc2)O[C@@H]1c1ccccc1CN=[N+]=[N-],0.636 (inactive),-0.182,29.8 (active),25.2 (active),2.29 (inactive),3.77 (inactive),-0.175,0.629 (inactive),2.22 (inactive),1.19,-0.307,0.911,0.697,0.545,0.259,1.74,-0.682 (inactive),0.124,-0.412,0.669 (inactive)
CC(C)N1CC=CC23O[C@@H]4C=CCCOC(=O)C4[C@H]2C(=O)N(CCCO)[C@@H]3C1=O (stereo not given in full),2.91 (inactive),0.0656,-0.0633 (inactive),-0.706 (inactive),1.3 (inactive),-0.646 (inactive),0.842,-1.67 (inactive),-2.17 (inactive),-2.78,-0.726,1.36,0.292,0.756,-0.457,-0.568,0.128 (inactive),-0.303,-0.438,0.446 (inactive)
CC1CC/C=C\[C@H]2OC34C=CCN(C(C)(C)C)C(=O)[C@H]3N(CCCCCO)C(=O)[C@@H]4C2C(=O)O1 (stereo not given in full),-0.121 (inactive),-0.0984,0.204 (inactive),0.437 (inactive),-0.136 (inactive),0.21 (inactive),-0.333,0.673 (inactive),-0.225 (inactive),1.3,0.0683,0.525,0.0474,0.719,-0.561,-0.589,-0.226 (inactive),0.592,-0.203,-0.146 (inactive)
